Source: PubChem BioAssay (National Center for Advancing Translational Sciences (NCATS))
Only some compounds are listed: those with a hit (about 10% of all), similar ones and a draw of the others.
GLA inh pH 4.5: blocks human alpha-galactosidase A at pH 4.5. P06280. purified enzyme, 4-MU-alpha-Gal fluorescence, pH 4.5. activity change, negative = inhibition, % at 105 µM. 230,000 tested, under 10 active
HPGD inh: blocks human HPGD enzyme activity; purified HPGD, NADH fluorescence kinetic, PGE2 substrate; Potency, µM, usual class: inhibitors; 150,000 tested, 4.3% active; AID 894; active = well fitted inhibition curve with a large enough effect, not every such curve was filed as active; inconclusive = small, poorly fitted or top-dose-only effect, or another doubt; inactive = no such curve, though single readings can be large or run the other way
Target sequence (P15428 whole entry, looked up): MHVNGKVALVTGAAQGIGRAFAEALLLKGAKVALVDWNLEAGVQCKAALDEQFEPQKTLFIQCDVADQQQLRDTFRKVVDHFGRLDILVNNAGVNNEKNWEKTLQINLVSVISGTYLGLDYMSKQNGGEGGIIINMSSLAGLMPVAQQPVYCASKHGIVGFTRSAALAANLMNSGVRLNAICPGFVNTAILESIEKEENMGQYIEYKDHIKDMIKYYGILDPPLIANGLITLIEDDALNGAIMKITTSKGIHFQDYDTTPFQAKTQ
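20 nM HPGD preincubated 15 min at room temperature with compound in 50 mM Tris-HCl pH 8, 0.01% Tween 20. Started with 1 mM NAD+ and 30 uM prostaglandin E2; NADH fluorescence (360/450 nm) read 5 times over 30-s intervals, last minus first.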
12-hLO inh: 12-hLO (ALOX12) enzyme inhibition; purified 12-hLO, xylenol orange hydroperoxide absorbance; AID 1452; Potency, µM (doses to about 57.1 µM), actives largely listed as inhibitors; P18054; 150,000 tested, 0.12% active; note: nearly all actives have a fitted effect of over 55% in size
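Lipoxygenase turnover measured by absorbance at 573 and 405 nm after Fe-XO development. Human 12hLO 150 nM, arachidonate 40 uM, pH 7.0 Hepes buffer with detergent; 15 min compound preincubation, 30 min reaction.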
ALDH1A1 block: blocks purified human ALDH1A1 activity; Purified ALDH1A1, NADH fluorescence, propionaldehyde substrate; Potency, µM (highest dose often 75.3 µM), hits mostly inhibitors; P00352; 220,000 tested, 7.3% active; AID 1030; active = well fitted inhibition curve with a large enough effect, not every such curve was filed as active; inconclusive = small, poorly fitted or top-dose-only effect, or another doubt; inactive = no such curve, though single readings can be large or run the other way
Target sequence (P00352 whole entry, looked up): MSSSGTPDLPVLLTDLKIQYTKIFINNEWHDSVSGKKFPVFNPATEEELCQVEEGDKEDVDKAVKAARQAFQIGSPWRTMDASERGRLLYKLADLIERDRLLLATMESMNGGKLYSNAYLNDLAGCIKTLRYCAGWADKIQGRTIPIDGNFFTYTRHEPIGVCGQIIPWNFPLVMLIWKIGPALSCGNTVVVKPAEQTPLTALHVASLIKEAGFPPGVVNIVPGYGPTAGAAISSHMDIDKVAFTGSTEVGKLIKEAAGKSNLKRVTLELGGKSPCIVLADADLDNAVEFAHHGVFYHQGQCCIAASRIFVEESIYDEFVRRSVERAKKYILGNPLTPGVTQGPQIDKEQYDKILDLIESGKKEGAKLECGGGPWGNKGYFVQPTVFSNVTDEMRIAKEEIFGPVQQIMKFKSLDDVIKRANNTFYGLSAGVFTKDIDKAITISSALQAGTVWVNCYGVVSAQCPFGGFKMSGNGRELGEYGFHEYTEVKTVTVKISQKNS
aGal spleen mod: inhibits or activates alpha-galactosidase in human spleen homogenate; Potency, µM (top dose mostly 80 µM), hits mostly inhibitors; human spleen homogenate, 4MU-alpha-Gal fluorescence, 40 min; 240,000 tested, 0.008% active
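Spleen homogenate 1 ug + cpd (titration) + 4-MU-alpha-D-galactopyranoside 1 mM; 37C 40 min; 50 mM citrate/phosphate pH 5.0, 0.01% Tween-20; stop pH 10; fluorescence 365/440; AC50 via Hill.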
PNC inhibitor: blocks assembly of the perinucleolar compartment. PC3M PTB-GFP, PNC prevalence imaging, 16 h; active compounds read low. activity change (PNC), negative = inhibition, % at 10 µM. 140,000 tested, 3.1% active;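 active = readout at or below -70, meaning at least 70% loss of cells showing the perinucleolar compartment, a nuclear body marking cancer cells; inconclusive = readout between -30 and a set limit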
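Read-out is percentage of cells bearing a perinucleolar compartment, from automated 20x imaging of fixed, Hoechst-stained PC3M PTB-GFP cells. Cells were seeded 4 h, then exposed 16 h to compound (23 nl of library stock) in duplicate plates.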
Large screens that a line does not name were inactive. Unless noted, calls come from the whole dose curve; as a rule, active = well fitted curve in the direction sought with a large enough effect; inconclusive = small, poorly fitted or top-dose-only effect, or another doubt; inactive = no such curve, though single readings can be large; an effect the other way counts as inactive or inconclusive.

COc1cc([C@@H]2Oc3cc([C@H]4Oc5cc(O)cc(O)c5C(=O)[C@H]4O)ccc3O[C@H]2CO)ccc1O	HPGD inh 35µM, 12-hLO inh inconclusive, ALDH1A1 block inconclusive (no result: PNC inhibitor)
Clc1ccc(-n2ncc3c(NCc4cccs4)ncnc32)cc1	ALDH1A1 block 1.58µM, PNC inhibitor inconclusive
CN1CCN(/C=N/c2sc3c(c2C#N)CCCCC3)CC1	ALDH1A1 block 10µM
O=C(C1CC1)N1CCc2cc(Br)cc(S(=O)(=O)NCc3ccc4c(c3)OCO4)c21	ALDH1A1 block 10µM
COC(=O)[C@@]1(Cc2ccccc2)[C@H]2c3cc(C(=O)N(C)C)n(Cc4ccccc4)c3C[C@H]2CN1C(=O)c1ccccc1	none (no result: PNC inhibitor)
O=C(Cc1cnc2ncnn2c1)N1CCc2c([nH]c3ccccc23)C1c1ccccc1F (centres undefined)	ALDH1A1 block 4.5µM (no result: HPGD inh, 12-hLO inh, PNC inhibitor)
CCSc1nc2c(c(-c3ccc(C)o3)c1C#N)CCCC2	HPGD inh inconclusive, ALDH1A1 block inconclusive, PNC inhibitor -100.0
Cc1c(Cl)cccc1-n1nnnc1-c1cccs1	ALDH1A1 block 11µM, PNC inhibitor inconclusive
CN1Cc2cc(C(=O)c3ccccc3O)cnc2NC1=O	HPGD inh 25.1µM, PNC inhibitor inconclusive
Cc1c(C)[n+](=O)c(-c2ccc(Br)cc2)c(C)n1[O-]	none (no result: HPGD inh, 12-hLO inh, ALDH1A1 block, PNC inhibitor)
O=C1/C(=C/c2cccs2)COc2ccccc21	HPGD inh 25µM
CSC(=NC#N)N1CCN(C(=NC#N)SC)CC1	ALDH1A1 block inconclusive (no result: HPGD inh, 12-hLO inh, PNC inhibitor)
Cc1ccc(S(=O)(=O)Oc2ccc(C3C4=C(CCCC4=O)N(CCC(=O)O)C4=C3C(=O)CCC4)cc2Cl)cc1	GLA inh pH 4.5 inconclusive, HPGD inh inconclusive, ALDH1A1 block inconclusive, aGal spleen mod inconclusive, PNC inhibitor inconclusive
O=C(/C=C/C(=O)Oc1ccccc1C(=O)O)Oc1ccccc1C(=O)O	HPGD inh inconclusive (no result: PNC inhibitor)
O=C(CSc1nnc(COc2ccc(Cl)cc2)o1)N1CCOCC1	none (no result: HPGD inh, 12-hLO inh, PNC inhibitor)
O[C@H](C[C@@H]1CCCCN1)c1ccc2c(c1)oc1ccccc12	none (no result: GLA inh pH 4.5, aGal spleen mod, PNC inhibitor)
CC1(C)Cc2c(C#N)c(SCC(=O)c3ccccc3)nc(N3CCOCC3)c2CS1	ALDH1A1 block 13µM
CC(C)C(=O)N1CCN(c2ccc([N+](=O)[O-])c(NC(C)c3ccccc3)c2)CC1 (centres undefined)	ALDH1A1 block 22µM
O=[N+]([O-])c1ccc(N=Nc2ccc(O)cc2O)cc1	ALDH1A1 block 10µM
CCc1nc(-c2ccc(C)nc2OC)no1	none
c1ccc(Cn2nnnc2C(c2cccs2)N2CCCCCC2)cc1 (centres undefined)	ALDH1A1 block 14µM
Cc1cccc(C(=O)NNC2=C(C(=O)C(F)(F)F)CCC2)c1O	none
CC1(C)C(c2ccc(Cl)cc2)=[N+]([O-])C2(CCCC/C2=N\O)N1O (centres undefined)	none
Cc1ccc(OCC(=O)N2CCCCCC2)c(C)c1	PNC inhibitor inconclusive
Cc1cnc(CNc2ccnc(-c3ccccc3CN(C)C)n2)cn1	ALDH1A1 block inconclusive (no result: GLA inh pH 4.5, HPGD inh, 12-hLO inh, PNC inhibitor)
COc1cccc(-c2nc(NC3CCNCC3)c3ccccc3n2)c1	ALDH1A1 block 32µM (no result: GLA inh pH 4.5, HPGD inh, 12-hLO inh, PNC inhibitor)
O=C(CN1CCN(c2ccccc2O)CC1)Nc1ccc([N+](=O)[O-])cc1Br	ALDH1A1 block inconclusive (no result: HPGD inh, 12-hLO inh, PNC inhibitor)
O=C(CSC1=NC(=O)C(Cc2ccccc2)C(=O)N1)Nc1ncc(Br)cc1Br (centres undefined)	ALDH1A1 block 40µM (no result: HPGD inh, 12-hLO inh, PNC inhibitor)
CCOC(=O)c1ccc(NS(=O)(=O)c2ccc3[nH]c(=O)[nH]c3c2)cc1	HPGD inh 28.2µM, ALDH1A1 block 15.8µM
COc1cc2[nH]c(=S)nc(NCCC(C)C)c2cc1OC	ALDH1A1 block inconclusive (no result: HPGD inh, 12-hLO inh, PNC inhibitor)
O=C(Nc1ccc2c(c1)OCCO2)C1CCN(S(=O)(=O)c2cccc3nsnc23)CC1	GLA inh pH 4.5 inconclusive, ALDH1A1 block inconclusive, PNC inhibitor -81
O=[N+]([O-])C(=C1Nc2ccccc2N1)C(Cl)=C(Cl)Cl	ALDH1A1 block 6.3µM (no result: HPGD inh, 12-hLO inh, PNC inhibitor)
COc1cccc(C(=O)NC(=S)Nc2ccc(N(C)C)cc2)c1	12-hLO inh inconclusive, ALDH1A1 block 10µM
Cc1cc(C(=O)Nc2ccc(F)cc2C)n(-c2ccccc2)n1	none (no result: HPGD inh, 12-hLO inh, ALDH1A1 block, PNC inhibitor)
CC(=O)NNC(=O)c1cc2sccc2s1	none (no result: HPGD inh, 12-hLO inh, PNC inhibitor)
COc1ccc(N(CC(=O)NCc2ccc(C)cc2)S(=O)(=O)c2c(C)nn(C)c2C)cc1	ALDH1A1 block 25µM, PNC inhibitor inconclusive
CCN(c1ccccc1)c1cc(NC)[n+](C)c(C)n1	none (no result: PNC inhibitor)
CCOc1cc(C(=O)N/N=C\c2cn(CC)nc2C)cc(OCC)c1OCC	ALDH1A1 block inconclusive, PNC inhibitor inconclusive
COCCN=C1Sc2nc3c(C)cccc3cc2CN1Cc1ccco1	HPGD inh 22.4µM, ALDH1A1 block 3.55µM
COc1ccc(NS(=O)(=O)c2ccc(SC)cc2)cc1	ALDH1A1 block 0.159µM
COc1ccc(C(=O)Oc2ccc(C(=S)N3CCCC3)cc2)cc1OC	PNC inhibitor inconclusive
Cn1cc(C2=C(c3cn(CCCSC(=N)N)c4ccccc34)C(=O)NC2=O)c2ccccc21	none (no result: PNC inhibitor)
COc1ccc(C2C(C#N)=C(N)Oc3c2c(C)nn3-c2ccccc2)cc1Cn1nc(C)c([N+](=O)[O-])c1C (centres undefined)	HPGD inh inconclusive, ALDH1A1 block 5µM
O=c1oc2ccccc2c(NC(c2ccccc2)c2ccccc2)c1[N+](=O)[O-]	ALDH1A1 block 22.4µM
COc1ccc(CCC(=O)Nc2cccc(S(=O)(=O)N(C)C)c2)cc1OC	none
COc1ccc(-c2[nH]ncc2CNCCn2cccn2)c(F)c1	none (no result: HPGD inh, 12-hLO inh, PNC inhibitor)
CC(NC(=O)C(=O)NN=C1CCCCCCCCCCC1)c1ccccc1 (centres undefined)	none
Cn1c(=O)c2c(nc(SCCN3CCOCC3)n2Cc2ccccc2Cl)n(C)c1=O	none
COC(=O)Cn1cccc1C(=O)c1ccccc1	PNC inhibitor inconclusive
COCCc1ccc(OCC(O)CNC(C)C)cc1 (centres undefined)	PNC inhibitor -90.6
COc1cc(C(=O)NC(=S)Nc2ccc(N3CCCC3)cc2)cc(OC)c1OC	12-hLO inh inconclusive, ALDH1A1 block 28µM (no result: HPGD inh)
COc1ccc2c(c1)C(=O)[C@@H](O)[C@H](c1ccc(OC)c(Br)c1)O2	HPGD inh inconclusive, PNC inhibitor -115
O=C(Cc1ccc(S(=O)(=O)N2CCCCC2)s1)Nc1ccc(F)c(F)c1	ALDH1A1 block inconclusive, PNC inhibitor -86.3
